Experimental data published in PubChem BioAssay (NCI).
This is part of a sample that, as a whole, favours compounds with a hit. Of some 83,000 tested, about 20% had one in any assay.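 The endpoint reported here, percent growth, reads 100 for growth as untreated, 0 for no net growth and -100 for all cells dead.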 Calls of active or inactive are those of the source. The calls were made as follows: active = growth percent below 10; inactive = the rest.

Columns and labels:
Assay in all cases: NCI-60 one-dose screen, 48 h (100 = growth as untreated, 0 = no growth, -100 = all killed)
Conditions in all cases: 10 µM unless noted
NCI-H23 lung = tested on: NCI-H23 lung
NCI-H226 lung = tested on: NCI-H226 lung
NCI-H322M lung = tested on: NCI-H322M lung
HOP-62 NSCLC = tested on: HOP-62 NSCLC
NCI-H460 lung = tested on: NCI-H460 lung
HOP-92 NSCLC = tested on: HOP-92 NSCLC
NCI-H522 lung = tested on: NCI-H522 lung
A549/ATCC NSCLC = tested on: A549/ATCC NSCLC
786-0 renal = tested on: 786-0 renal
COLO 205 colon = tested on: COLO 205 colon
DU-145 prostate = tested on: DU-145 prostate
K-562 leukemia = tested on: K-562 leukemia
MALME-3M melanoma = tested on: MALME-3M melanoma
MDA-MB-231 breast = tested on: MDA-MB-231 breast
RXF 393 renal = tested on: RXF 393 renal
SF-268 CNS = tested on: SF-268 CNS
SF-295 CNS = tested on: SF-295 CNS
SF-539 CNS = tested on: SF-539 CNS
UACC-257 melanoma = tested on: UACC-257 melanoma
M14 melanoma = tested on: M14 melanoma

Measured: growth

N#C/C(C(=O)c1ccccc1)=C1/C(=O)Nc2ccccc21
inactive: NCI-H23 lung 102% | NCI-H226 lung 104% | NCI-H322M lung 100% | HOP-62 NSCLC 86.3% | NCI-H460 lung 106% | HOP-92 NSCLC 105% | NCI-H522 lung 97.6% | A549/ATCC NSCLC 106% | COLO 205 colon 105% | DU-145 prostate 105% | K-562 leukemia 88.6% | MALME-3M melanoma 108% | MDA-MB-231 breast 93.2% | RXF 393 renal 113% | SF-268 CNS 95.7% | SF-295 CNS 98.5% | SF-539 CNS 97.3% | UACC-257 melanoma 95.4% | M14 melanoma 35.6%
active: 786-0 renal 6.59%

CCOC(=O)c1nn(C2CCCCO2)c2ccc(NS(=O)(=O)c3ccc(C)cc3)cc12 (configuration not stated)
inactive: NCI-H23 lung 100% | NCI-H226 lung 102% | NCI-H322M lung 104% | HOP-62 NSCLC 101% | NCI-H460 lung 99.4% | HOP-92 NSCLC 96.4% | NCI-H522 lung 98% | 786-0 renal 94.4% | COLO 205 colon 121% | DU-145 prostate 106% | K-562 leukemia 82.8% | MALME-3M melanoma 102% | MDA-MB-231 breast 94.2% | RXF 393 renal 119% | SF-268 CNS 96.2% | SF-295 CNS 99.7% | SF-539 CNS 105% | UACC-257 melanoma 97% | M14 melanoma 101%

NC1=NC(=O)NC1(c1ccccc1)c1ccccc1
inactive: NCI-H23 lung 91.9% | NCI-H226 lung 99% | NCI-H322M lung 99.2% | HOP-62 NSCLC 95.6% | NCI-H460 lung 108% | HOP-92 NSCLC 85.3% | NCI-H522 lung 95.1% | 786-0 renal 135% | COLO 205 colon 103% | DU-145 prostate 99.5% | K-562 leukemia 89.5% | MALME-3M melanoma 93.3% | MDA-MB-231 breast 94% | RXF 393 renal 102% | SF-268 CNS 103% | SF-295 CNS 117% | SF-539 CNS 104% | UACC-257 melanoma 103%

CC1(C)OC2[C@@H](CNC(=O)NC(=O)NC(=O)CI)O[C@@H](n3cnc4c(NC(=O)Nc5ccccc5)ncnc43)[C@H]2O1 (some centres not stated)
inactive: NCI-H23 lung 57.7% | NCI-H226 lung 97.1% | NCI-H322M lung 103% | HOP-62 NSCLC 78% | NCI-H460 lung 93.1% | COLO 205 colon 51.7% | DU-145 prostate 105% | MDA-MB-231 breast 58.4% | RXF 393 renal 54.9% | SF-268 CNS 73.4% | SF-295 CNS 84.6% | SF-539 CNS 27.2% | UACC-257 melanoma 94.7%
active: HOP-92 NSCLC -63.2% | NCI-H522 lung -76% | 786-0 renal -77.9% | K-562 leukemia 4.48% | MALME-3M melanoma -61.1%

CCCCNC(=O)NS(=O)(=O)Cc1ccccc1
inactive: NCI-H23 lung 114% | NCI-H226 lung 107% | NCI-H322M lung 118% | HOP-62 NSCLC 107% | NCI-H460 lung 111% | HOP-92 NSCLC 94.4% | NCI-H522 lung 102% | 786-0 renal 99% | COLO 205 colon 118% | DU-145 prostate 111% | K-562 leukemia 99.7% | MALME-3M melanoma 117% | MDA-MB-231 breast 127% | RXF 393 renal 124% | SF-268 CNS 107% | SF-295 CNS 116% | SF-539 CNS 101% | UACC-257 melanoma 104% | M14 melanoma 106%

Nc1nc(N)c2c(n1)NC(c1ccc(F)cc1)C1CCc3ccccc3C1=N2 (configuration not stated)
inactive: NCI-H23 lung 51.1% | NCI-H226 lung 53.1% | NCI-H322M lung 67.3% | HOP-62 NSCLC 74.1% | NCI-H460 lung 26.2% | HOP-92 NSCLC 74.1% | NCI-H522 lung 101% | A549/ATCC NSCLC 58.6% | 786-0 renal 60.9% | COLO 205 colon 48.4% | DU-145 prostate 62.1% | K-562 leukemia 21.4% | MALME-3M melanoma 17.2% | MDA-MB-231 breast 80.8% | RXF 393 renal 83.1% | SF-268 CNS 76.1% | SF-295 CNS 34.2% | SF-539 CNS 56.8% | UACC-257 melanoma 45.6% | M14 melanoma 62.8%

C=C(C)[C@@H]1CC[C@]2(C)[C@H](C(=O)C=C3[C@@H]4C[C@](C)(C(=O)N5CCN(C)CC5)CC[C@]4(C)CC[C@]32C)[C@@]1(C)CCC#N
active: NCI-H23 lung -73.6% [100 µM] | NCI-H226 lung -68.4% [100 µM] | NCI-H322M lung -98.6% [100 µM] | HOP-62 NSCLC -84.5% [100 µM] | NCI-H460 lung -89.9% [100 µM] | HOP-92 NSCLC -45.6% [100 µM] | NCI-H522 lung -68.9% [100 µM] | 786-0 renal -85.5% [100 µM] | COLO 205 colon -69.4% [100 µM] | DU-145 prostate -51.6% [100 µM] | K-562 leukemia -4.62% [100 µM] | MALME-3M melanoma -86.5% [100 µM] | MDA-MB-231 breast -92.4% [100 µM] | RXF 393 renal -86.4% [100 µM] | SF-268 CNS -76.2% [100 µM] | SF-295 CNS -88% [100 µM] | SF-539 CNS -92% [100 µM] | UACC-257 melanoma -77.1% [100 µM] | M14 melanoma -62.6% [100 µM]

Cc1ccc(S(=O)(=O)Oc2ccc([N+](=O)[O-])cc2[N+](=O)[O-])cc1
active: M14 melanoma -8.49%
inactive: NCI-H23 lung 97% | NCI-H226 lung 68.9% | NCI-H322M lung 122% | HOP-62 NSCLC 115% | NCI-H460 lung 110% | HOP-92 NSCLC 65.3% | NCI-H522 lung 18.3% | 786-0 renal 47.7% | COLO 205 colon 85.8% | DU-145 prostate 116% | K-562 leukemia 29% | MALME-3M melanoma 63.6% | MDA-MB-231 breast 94.3% | RXF 393 renal 111% | SF-268 CNS 96.5% | SF-295 CNS 108% | SF-539 CNS 93.6% | UACC-257 melanoma 86.2%
